# Assay results as given in PubChem BioAssay (Tox21).
# Values joined by “and” are separate entries in the source; they are usually repeats but may differ in a detail not shown here. Equal entries are not always repeated. Records with an inconclusive call do not appear. Where a call stands in place of a potency, no number is given. Some structures have more than one record in an assay (separate samples or runs), and their calls can disagree. Active and inactive are the calls of the source. Unless noted, calls follow the shape of the dose curve; as a rule, active = well fitted curve in the direction sought with a large enough effect in the repeat runs; inconclusive = weak or mixed curves; inactive = no such curve, though single readings can be large; an effect the other way counts as inactive or inconclusive.
# How the values were obtained:
# [1] = qHTS assay to identify small molecule antagonists of the estrogen receptor alpha (ER-alpha) signaling pathway using the BG1 cell line in the presence of 0.1 nM 17-beta-estradiol - cell viability counter screen (AID 1259241); details: VM7Luc4E2 (BG1) viability, CellTiter-Fluor protease, 22 h, 0.1 nM estradiol agonist added; series mostly up to 92.4 µM; also: nearly all actives have a fitted effect of over 40% in size; also: potency is read from the fitted curve at half-maximal effect
# Procedure, shortened: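 VM7Luc4E2, 4,000 cells/well, phenol red-free medium + 10% charcoal-stripped FBS; 24 hr plating; cpd + 0.1 nM E2 final, 22 hr 37C/5% CO2; CellTiter-Fluor 30 min, fluorescence.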
# [2] = target: Estrogen receptor (Homo sapiens) (UniProt P03372); test: qHTS assay to identify small molecule antagonists of the estrogen receptor alpha (ER-alpha) signaling pathway using the BG1 cell line in the presence of 0.1 nM 17-beta-estradiol (AID 1259244); details: VM7Luc4E2 (BG1) ERE-luciferase, antagonist mode, 0.1 nM E2, 22 h; series mostly up to 92.4 µM; also: nearly all actives have a fitted effect of over 50% in size; also: potency is read from the fitted curve at half-maximal effect
# Procedure, shortened: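 Luciferase signal from VM7Luc4E2 ERE-reporter cells, co-dosed with test compound and 0.1 nM final 17beta-estradiol for 22 h, read with ONE-Glo.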
# [3] = qHTS assay to identify small molecule phospholipidosis (PLD) inducers (AID 1259344; active = well fitted curve in the direction sought with a large enough effect; an effect the other way counts as inactive or inconclusive); details: HepG2 phospholipidosis, LipidTOX Red imaging, 24 h; series mostly up to 38.3 µM
# Procedure, shortened: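 Image-based: LipidTOX Red pit count/intensity per well and per cell; HepG2, 24 h compound at 37 C, PFA fixation, Hoechst counterstain.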
# [4] = qHTS assay to identify small molecule HDAC inhibitors (AID 1259364); details: HCT-116 HDAC-Glo I/II luminescence, 2 h; series mostly up to 92.4 µM;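 also: wild-type HCT-116 cells with endogenous class I/II HDAC activity; top concentration of the series differs between compounds; nearly all actives have a fitted effect of over 45% in size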
# Procedure, shortened: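 HCT-116 wt cells, 1,500/well, overnight attach. Compounds (DMSO) 2 h, 37 °C. HDAC-Glo I/II, 30 min RT. Luminescence.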
# [5] = qHTS assay to identify small molecule HDAC inhibitors - cell viability counter screen (AID 1259365); details: HCT-116 viability, CellTiter-Glo ATP luminescence, 2 h; series mostly up to 92.4 µM; also: nearly all actives have a fitted effect of over 50% in size
# Procedure, shortened: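 Luminescence from CellTiter-Glo, developed 30min at room temperature, reports viability of wild-type HCT-116 cells treated 2hr with compounds at 37 C and 5% CO2 after overnight plating.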
# [6] = qHTS assay to identify small molecule agonists of the sonic hedgehog signaling (Shh) pathway - cell viability counter screen (AID 1259366); details: NIH/3T3 Gli1-Luc viability, CellTiter-Fluor, 24 h; series mostly up to 92.4 µM; also: nearly all actives have a fitted effect of over 50% in size; also: potency is read from the fitted curve at half-maximal effect
# Procedure, shortened: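 Cytotoxicity counter screen run in the same wells as the Shh reporter assay. NIH/3T3 cells carrying a Gli1 response element–driven luciferase were treated with DMSO-dissolved compounds for 24hr, and live-cell protease activity was measured with CellTiter-Fluor.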
# [7] = qHTS assay to identify small molecule antagonists of the sonic hedgehog signaling (Shh) pathway - cell viability counter screen (AID 1259367); details: NIH/3T3 Gli1-Luc viability, CellTiter-Fluor, 24 h; series mostly up to 92.4 µM; also: nearly all actives have a fitted effect of over 55% in size; also: potency is read from the fitted curve at half-maximal effect
# Procedure, shortened: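 Tox21 library chemicals were tested on a Gli1-Luc NIH/3T3 clone (2,000 cells/well) stimulated by conditioned medium; viability was quantified as fluorescence from CellTiter-Fluor reagent added at 23 hr.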
# [8] = qHTS assay to identify small molecule agonists of the sonic hedgehog signaling (Shh) pathway (AID 1259368; calls by dose curve;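 also: NIH/3T3-derived 3T3Gli1-Luc cells carrying a stable Gli1-driven firefly luciferase reporter; nearly all actives have a fitted effect of over 15% in size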); details: NIH/3T3 Gli1-Luc reporter, luciferase, 24 h; series mostly up to 92.4 µM
# Procedure, shortened: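 Following a 24 hr incubation with DMSO-dissolved compounds at 37 C, 5% CO2, Gli1-Luc NIH/3T3-derived cells received luciferase reagent for 30 min at room temperature prior to luminescence measurement.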
# [9] = qHTS assay to identify small molecule antagonists of the androgen receptor (AR) signaling pathway using the MDA cell line in the presence of 0.5 nM R1881 - cell viability counter screen (AID 1259242); details: MDA-kb2 viability, CellTiter-Fluor protease fluorescence, 16 h; series mostly up to 92.4 µM; also: nearly all actives have a fitted effect of over 45% in size; also: potency is read from the fitted curve at half-maximal effect
# Procedure, shortened: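 Cells seeded at 3,000/well and allowed 5 hr at 37C, 0% CO2 before compound transfer and R1881 (0.5 nM final) addition; 16 hr later, live-cell protease fluorescence indicated cytotoxicity.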
# [10] = target: Androgen receptor (Homo sapiens) (UniProt P10275); test: qHTS assay to identify small molecule antagonists of the androgen receptor (AR) signaling pathway using the MDA cell line in the presence of 0.5 nM R1881 (AID 1259243); details: MDA-kb2 MMTV-luciferase, R1881 0.5 nM, 16 h; series mostly up to 92.4 µM; also: nearly all actives have a fitted effect of over 50% in size; also: potency is read from the fitted curve at half-maximal effect
# Procedure, shortened: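 Luminescence from an AR/GR-responsive MMTV-luciferase construct in MDA-kb2 breast carcinoma cells, read 30 min after ONE-Glo, following 16 hr co-treatment with compounds and 0.5 nM R1881.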
# Chain of Estrogen receptor (Homo sapiens) (P03372 whole entry, looked up): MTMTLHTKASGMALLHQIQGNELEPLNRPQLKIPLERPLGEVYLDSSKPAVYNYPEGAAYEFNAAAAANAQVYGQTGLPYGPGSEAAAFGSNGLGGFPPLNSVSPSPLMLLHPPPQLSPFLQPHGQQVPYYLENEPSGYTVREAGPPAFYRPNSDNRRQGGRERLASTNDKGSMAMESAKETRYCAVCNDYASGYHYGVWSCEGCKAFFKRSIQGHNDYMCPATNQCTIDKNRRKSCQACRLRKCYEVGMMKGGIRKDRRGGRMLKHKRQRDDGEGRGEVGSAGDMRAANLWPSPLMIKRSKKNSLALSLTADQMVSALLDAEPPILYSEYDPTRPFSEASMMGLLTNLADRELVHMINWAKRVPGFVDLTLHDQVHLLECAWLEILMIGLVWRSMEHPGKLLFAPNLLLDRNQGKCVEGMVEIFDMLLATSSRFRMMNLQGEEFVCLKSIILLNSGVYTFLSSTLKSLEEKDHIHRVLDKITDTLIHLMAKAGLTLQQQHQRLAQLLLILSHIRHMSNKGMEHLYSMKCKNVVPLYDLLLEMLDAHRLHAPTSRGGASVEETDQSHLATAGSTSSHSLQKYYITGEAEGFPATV
# Chain of Androgen receptor (Homo sapiens) (P10275 whole entry, looked up): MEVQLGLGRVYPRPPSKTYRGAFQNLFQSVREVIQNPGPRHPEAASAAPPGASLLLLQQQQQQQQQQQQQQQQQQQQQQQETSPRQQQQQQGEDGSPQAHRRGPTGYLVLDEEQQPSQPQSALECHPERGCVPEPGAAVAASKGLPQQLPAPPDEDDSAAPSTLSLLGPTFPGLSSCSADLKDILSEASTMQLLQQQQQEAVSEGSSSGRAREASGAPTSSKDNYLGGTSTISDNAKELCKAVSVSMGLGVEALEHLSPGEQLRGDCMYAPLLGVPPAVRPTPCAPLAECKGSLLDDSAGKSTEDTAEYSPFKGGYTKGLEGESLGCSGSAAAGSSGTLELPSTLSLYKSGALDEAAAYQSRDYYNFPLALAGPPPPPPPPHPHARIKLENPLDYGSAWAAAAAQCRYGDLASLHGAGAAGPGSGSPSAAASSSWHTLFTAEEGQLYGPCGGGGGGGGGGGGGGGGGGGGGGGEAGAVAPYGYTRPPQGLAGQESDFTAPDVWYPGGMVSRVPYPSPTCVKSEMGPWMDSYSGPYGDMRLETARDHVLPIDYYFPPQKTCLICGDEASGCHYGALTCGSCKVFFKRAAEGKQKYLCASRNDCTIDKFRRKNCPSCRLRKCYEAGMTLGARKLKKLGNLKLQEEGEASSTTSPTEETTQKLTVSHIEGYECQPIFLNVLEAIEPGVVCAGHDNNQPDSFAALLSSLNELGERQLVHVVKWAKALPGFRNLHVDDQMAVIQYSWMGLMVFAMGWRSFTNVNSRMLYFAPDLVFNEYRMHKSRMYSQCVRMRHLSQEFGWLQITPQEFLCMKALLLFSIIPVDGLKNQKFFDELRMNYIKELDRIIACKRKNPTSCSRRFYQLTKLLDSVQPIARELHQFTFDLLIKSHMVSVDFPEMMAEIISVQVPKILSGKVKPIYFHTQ
SMILES,Potency [1],Potency [2],Potency [3],Potency [4],Potency [5],Potency [6],Potency [7],Potency [8],Potency [9],Potency [10]
Oc1c(Cl)cc(Cl)cc1Sc1cc(Cl)cc(Cl)c1O,inactive,12.2 µM (active) and 17.5 µM (active) and 15.4 µM (active),inactive,inactive,inactive,inactive,27.4 µM (active) and inactive,inactive,,
O=C(Cl)c1cccc(C(=O)Cl)c1,inactive,,,inactive,inactive,inactive,inactive,inactive,inactive,
c1ccc2n[nH]nc2c1,inactive,,,inactive,inactive,inactive,inactive,inactive,inactive,
Nc1cc(S(=O)(=O)O)cc2cc(S(=O)(=O)O)cc(O)c12,27.3 µM (active),,,inactive,inactive,inactive,,inactive,inactive,
Oc1c(Cl)cc(Cl)c(Cl)c1Cc1c(O)c(Cl)cc(Cl)c1Cl,,,inactive,inactive,inactive,30.5 µM (active) and inactive,inactive,inactive,8.41 µM (active),3.43 µM (active) and 6.11 µM (active) and 6.68 µM (active)
C/C=C/c1ccc(OCC)c(O)c1,inactive,,,,inactive,inactive,inactive,inactive,inactive,
Nc1ccc(O)cc1,,28.4 µM (active) and inactive,inactive,inactive,inactive,17.9 µM (active),31.8 µM (active) and inactive,inactive,50.4 µM (active) and inactive,25.3 µM (active) and inactive
CCCCCCC(O)CCCCCCCCCCC(=O)O (stereo unspecified),inactive,,,inactive,inactive,inactive,inactive,inactive,inactive,
CCN(CC)CCOc1ccc(/C(=C(\Cl)c2ccccc2)c2ccccc2)cc1,inactive,,,inactive,inactive,,inactive,inactive,,
CCc1cc(C(C)(C)C)c(O)c(C(C)(C)C)c1,inactive,,,inactive,inactive,inactive,inactive,inactive,inactive,
CC(N)=O,inactive,,,inactive,inactive,inactive,inactive,inactive,inactive,
C[N+]1([O-])CCOCC1,inactive,,,inactive,inactive,inactive,inactive,inactive,inactive,
O=C(O)CCc1ccccc1,inactive,,,inactive,inactive,inactive,inactive,inactive,inactive,
CC[C@H]1CN2CCc3cc(OC)c(OC)cc3[C@@H]2C[C@@H]1C[C@H]1NCCc2cc(OC)c(OC)cc21,,,inactive,inactive,inactive,0.274 µM (active),487 nM (active) and 2.37 µM (active),inactive,,
CC(C)(C)c1ccc(O)c(C(C)(C)C)c1,inactive,,,inactive,,,,inactive,inactive,
Clc1ccc2c(c1)C(N1CCNCC1)=Nc1ccccc1O2,inactive,inactive,inactive,inactive,inactive,24.3 µM (active) and 13.3 µM (active),inactive,inactive,,
O=Nc1ccc(Nc2ccccc2)cc1,inactive,inactive,,,,24.5 µM (active) and 24.3 µM (active),27.4 µM (active) and 54.5 µM (active),inactive,,48.8 µM (active) and 54.5 µM (active)
CCCCCCCCCCCCc1ccccc1O,inactive,inactive and 61.1 µM (active),,inactive,inactive,60.3 µM (active) and 61.1 µM (active),60.3 µM (active) and 61.1 µM (active),inactive,,30.2 µM (active) and 24.3 µM (active)
CCCCCCCCCCCC[N+](C)(C)C,inactive,,,inactive,inactive,43.1 µM (active) and 61.1 µM (active) and 54.5 µM (active),60.9 µM (active) and 61.1 µM (active) and 30.6 µM (active),inactive,inactive and 24.3 µM (active),
CCOC(=O)C(C)C(C)=O (stereo unspecified),inactive,,,inactive,inactive,inactive,inactive,inactive,inactive,
COc1ccc(CCN2CCC(Nc3nc4ccccc4n3Cc3ccc(F)cc3)CC2)cc1,49.6 µM (active),,,inactive,inactive,1.11 µM (active) and 3.76 µM (active),1.4 µM (active) and 11.9 µM (active),inactive,17.6 µM (active) and 21.1 µM (active),
Oc1ccc(Cl)cc1Cc1cc(Cl)ccc1O,inactive,44.1 µM (active) and 68.6 µM (active),inactive,inactive,inactive,62.3 µM (active) and inactive,55.5 µM (active) and 43.3 µM (active) and inactive,inactive,,13.9 µM (active) and 27.3 µM (active) and 23.7 µM (active)
COC(=O)[C@H]1[C@H]2C[C@@H]3c4[nH]c5cc(OC)ccc5c4CCN3C[C@H]2C[C@@H](OC(=O)c2cc(OC)c(OC)c(OC)c2)[C@@H]1OC,inactive,,,inactive,inactive,inactive,inactive,inactive,inactive,
OCCOCCN1CCN(C(c2ccccc2)c2ccc(Cl)cc2)CC1 (stereo unspecified),inactive,,,inactive,inactive,26.9 µM (active),19.1 µM (active) and inactive,inactive,inactive,
O=C1OC2(c3ccc(O)cc3Oc3cc(O)ccc32)c2ccccc21,,inactive,inactive,inactive,inactive,,,inactive,,
O=C(O[C@@H]1Cc2c(O)cc(O)cc2O[C@@H]1c1cc(O)c(O)c(O)c1)c1cc(O)c(O)c(O)c1,,inactive,,inactive,inactive,27.4 µM (active) and 26.3 µM (active),23.4 µM (active),inactive,,
CC(C)(C)c1ccccc1,inactive,,,inactive,inactive,inactive,inactive,inactive,inactive,
O,inactive,,,inactive,inactive,inactive,inactive,inactive,inactive,
COc1ccc(COC(C)=O)cc1,inactive,,,inactive,inactive,inactive,inactive,inactive,inactive,
CC1=C(C=O)C(C)(C)CC=C1,inactive,,,inactive,inactive,inactive,inactive,inactive,inactive,
